The list is not random: actives were taken first. Their share in the collection is about 14%.
USP8 inh: blocks human USP8 ubiquitin-rhodamine cleavage; P40818; purified USP8, Ub-rhodamine cleavage fluorescence, 30 min; inhibition, % at 20 µM; actives 4.2% (n = 47,000); AID 1645853
USP28 block: blocks human USP28 ubiquitin-rhodamine cleavage; AID 1645857; actives 3% (n = 47,000); inhibition, % at 25 µM; purified USP28, Ub-rhodamine cleavage fluorescence, 30 min; Q96RU2
USP30 inh: blocks human USP30 ubiquitin-rhodamine cleavage; Q70CQ3; purified USP30, Ub-rhodamine cleavage fluorescence; inhibition, % at 25 µM; actives 5.3% (n = 47,000)
USP10 block: human USP10 deubiquitinase inhibition. purified USP10, Ub-rhodamine fluorescence, 60 min. inhibition, % at 20 µM. actives 1.1% (n = 47,000). AID 1645856
USP17 block: blocks human USP17 ubiquitin-rhodamine cleavage | inhibition, % at 50 µM | purified USP17, Ub-rhodamine cleavage fluorescence, 3 h | actives 6.5% (n = 47,000) | A8MUK1
* marks the source's active call; other numbers are inactive results; i = inactive; / = no result shown. No stated cut-off is given here; in the data, active means inhibition above about 30%; inactive means the rest.

SMILES	USP8 inh	USP28 block	USP30 inh	USP10 block	USP17 block
CC1CCN(Cc2nc(Cn3ccn4nc(-c5ccccc5)cc4c3=O)no2)CC1	0	0	2	-1	-5
COc1cccc(NC(=O)CCc2nnc3n(CCCOC(C)C)c(=O)c4ccccc4n23)c1	81*	70*	89*	4	69*
COc1ccc(CCNC(=O)c2cnc3sc4c(n3c2=O)CCCC4)cc1	-3	-10	-12	1	-3
CC(NC(=O)[C@H](C)N1C(=O)N2CCc3c([nH]c4ccccc34)[C@@]2(C)C1=O)c1ccccc1 (some centres undefined)	4	3	4	1	0
COc1ccc(-c2[nH]nc3c2C(c2cccc(OC)c2OC)CC(=O)O3)cc1 (centres undefined)	0	-8	-5	0	-14
CCCCn1cnc2c3cc(F)ccc3n(C)c2c1=O	15	22	65*	4	65*
COc1cc2c(cc1NC(=O)c1ccc(-n3cnnn3)cc1)oc1ccccc12	-1	-6	-6	14	53*
COc1ccc(-c2noc(NCCc3ccccc3)n2)cc1	21	15	24	5	37*
O=S(=O)(c1ccc(NCc2ccccc2)c(S(=O)(=O)N2CCCCC2)c1)N1CCCCC1	-216	-4	4	6	-9
CCOC(=O)c1csc(NC(=O)c2ccccc2Br)n1	-4	41*	5	3	0
Cc1ccc(CNC(=O)CCc2nc3c(C)nn(-c4ccccc4)c3n(C)c2=O)cc1	-15	-1	-2	-3	-2
CCS(=O)(=O)c1ccccc1C(=O)Nc1ccc2sc(C)nc2c1	16	55*	5	0	5
Cc1ccc(C)c(S(=O)(=O)N2CCN(c3nc(-c4cccs4)nc4ccccc34)CC2)c1	-47	6	31*	2	14
COc1cccc(CNC(=O)Cc2noc3ccc(C)cc23)c1	-15	-1	-54	-4	-1
Cc1c(CN2CCC(C(=O)Nc3cccc(-c4cccc(F)c4)c3)CC2)cnn1C	-10	23	31*	-2	-4
Cc1oc(-c2ccco2)nc1CN1CCCC1Cn1cncn1 (centres undefined)	-16	-16	-59	-7	-27
CCOC(=O)c1cc(-c2ccnn2S(=O)(=O)c2ccc(Cl)cc2Cl)on1	-10	/	/	-4	-3
O=C1CC(C(=O)Nc2ccccc2Cl)n2nc(-c3ccccc3)cc2N1 (centres undefined)	31*	9	27	4	72*
CC1(C)CC(=O)c2c(C#N)sc(C#N)c2C1	60*	-74	-260	-6	18
Cc1cc2cc(CNC(=O)c3ccccc3[N+](=O)[O-])ccc2[nH]1	-59	8	1	0	39*
CCN1CCN(C(=O)c2cn3ccnc(-c4ccc(C)cc4)c3n2)CC1	0	12	12	2	0
COc1ccc([N+](=O)[O-])cc1NC(=O)COC(=O)c1ccc2[nH]c3c(c2c1)CCCC3	60*	63*	60*	50*	71*
CC(C)(C)OC(=O)N1CCC[C@H]1C(=O)N1CCC(C(=O)N[C@@H](CC(N)=O)C(=O)O)(c2ccccc2)CC1	17	11	32*	0	12
CCn1cc2nc(SCC(=O)NC3CCCC3)n(Cc3ccc(C)cc3)c(=O)c2n1	6	12	70*	0	63*
CC(=O)Nc1cccc2c(C(=O)NC3CCCC3)ccnc12	-11	-6	-28	-4	1
SMILES	USP8 inh	USP28 block	USP30 inh	USP10 block	USP17 block
CN(C(=O)C1(c2ccc(Cl)cc2)CC1)c1nc2c(s1)CCc1occc1-2	-109	-6	-16	2	-4
Clc1cc(-c2nc(-c3cccc(-c4ccn[nH]4)c3)no2)ccn1	1	1	5	1	41*
CS(=O)(=O)Nc1ccc2c(c1)nc1n2CCN(C2CCCC2)C1	-51	-100	-401	-5	-112
CC(C)CN1C[C@@]23CN(C(=O)C4CCC4)C[C@@H](C[C@@H]2S1(=O)=O)O3	1	0	12	2	0
CCN1CCN(c2cc(C)c3cc(NC(=O)CCC(=O)N4CCN(c5ccccc5)CC4)ccc3n2)CC1	14	-2	14	-7	-1
O=C(c1cccn(Cc2ccc(C(F)(F)F)cc2)c1=O)N1CCOCC1	2	/	/	-1	12
CCCCCCCc1cc(OC(=O)c2c(CCCCCCC)cc(O)cc2O[C@@H]2O[C@H](CO)[C@H](O)[C@H](O)[C@H]2O)cc(O)c1C(=O)O	99*	100*	108*	100*	102*
O=c1ccc(-c2noc(-c3cccc4[nH]ccc34)n2)c[nH]1	-27	-53	-275	-8	-9

From PubChem
